For 125 compounds, Inhibition % results are on record in article PMC9574860, “Chemical Toolkit for PARK7: Potent, Selective, and High-Throughput” (Journal of Medicinal Chemistry, 2022).

Among all 7,900 compounds or so, about 400 (5.1%) showed an effect of 50% or more. The entries come from a sample that favours strong results as a whole.

Sequence of Parkinson's disease protein 7 (PARK7/DJ1) (Q99497 whole entry, looked up, the tested form may be a part): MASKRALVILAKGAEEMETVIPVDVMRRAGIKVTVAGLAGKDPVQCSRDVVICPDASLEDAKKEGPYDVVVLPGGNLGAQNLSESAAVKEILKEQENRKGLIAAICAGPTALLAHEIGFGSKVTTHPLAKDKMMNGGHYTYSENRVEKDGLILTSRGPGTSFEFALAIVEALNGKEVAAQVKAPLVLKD

This assay deals with Parkinson's disease protein 7 (PARK7/DJ1) (human, UniProt Q99497). Kind of assay: primary screen, percent inhibition; read as competition with a fluorescent probe by fluorescence polarization; higher = more effect of the substance. The following applies: 100 µM. The method, boiled down:
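Covalent fragments at 100 μM final were incubated 2 h with 0.2 μM PARK7, then 20 nM probe JYQ-107 added for a further 2 h. Fluorescence polarization read at 480/520 nm; relative FP loss versus reference controls gave remaining enzyme activity.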
With `COc1ccc(CNC(=O)n2ccnc2)cc1OC`, the Inhibition % turned out to be 6.72%.
Turning to `Cc1noc(C)c1C(=O)CCl`, the Inhibition % is 13.5%.
Next, `C=CC(=O)NC(C)(C)c1cnn(C)c1`: 3.17%.
Then `Cc1cccnc1S`, with 12.6%.
Next, `CCN(Cc1ccc(C#N)cc1F)C(=O)CCl`: 16.8%; `C=CC(=O)N1C[C@@]2(C)CS(=O)(=O)C[C@@]2(C)C1`: 5.67%.
As to `Cc1nc(C=CC(=O)N2CCc3sccc3C2)cs1`, the Inhibition % worked out at 4.01%.
`CN(Cc1ccccc1Br)C(=O)CCl`: the Inhibition % is listed as 93.9%.
For `O=C(CCl)Nc1cccc(C(=O)N2CCSCC2)c1`, the Inhibition % was determined as 6.3%.
Next, `C=CC(=O)NC1CCCC1C(=O)NC` (centres unmarked): 9%.
Next, `CC(=O)NCc1ccc(S(=O)(=O)F)cc1`: 32.8%; `O=C(NCc1ccccc1)N1CCCCC1C1OCCO1` (centres unmarked): 6.92%; `Cc1cc(C)n(S(=O)(=O)c2ccc(C)c(C)c2)n1`: 3.92%.
Then `Cl.O=S(=O)(F)CCNc1ccc(Cl)cc1`, with 66%; and `CN(C)CCn1c(S)nc2ccccc2c1=O`, with 82.9%; and `O=C(NNS(=O)(=O)c1ccc(S(=O)(=O)F)cc1)C1CCC1`, with 10.2%.
For the compound `C=CC(=O)N(Cc1nc(-c2cccnc2)no1)C(C)C`, the Inhibition % came out at 22.6%.
As to `CC1CC(n2cnc3c2c(=O)n(C)c(=O)n3C)C(=O)O1` (centres unmarked), the Inhibition % is listed as 8.16%.
As to `CCOC(=O)C1CCCN(C(=O)CCl)C1` (centres unmarked), the Inhibition % is 74.4%.
For `C=CC(=O)NCCc1noc(-c2ccccn2)n1`, the Inhibition % is 11%.
`C#Cc1ccc(C=C(C#N)C(=O)Nc2ccncc2)cc1`: the Inhibition % came to 73.3%.
Take `Cc1oc(C(N)=O)cc1C(=O)CCl`: the Inhibition % worked out at 30.9%.
Then `O=C(CCl)Nc1cccc2ncccc12`, with 40.3%; and `C=CC(=O)N(CC)C1CCOC(C)(C)C1` (centres unmarked), with 8.38%.
For the compound `Cc1ccc(NC(=O)NC(=O)CCl)cc1`, the Inhibition % is 8.73%.
In the case of `CC1(C)OB(c2cc(-c3ccccc3)co2)OC1(C)C`, the Inhibition % turned out to be 85.9%.
In the case of `Cc1ccnc(NS(=O)(=O)c2ccc(S(=O)(=O)F)cc2)n1`, the Inhibition % was 36.3%.
As to `CCn1ncnc1NS(=O)(=O)c1cccc(S(=O)(=O)F)c1`, the Inhibition % turned out to be 99%.
With `CC1CC1C(=O)N1CC(CS(=O)(=O)F)C1` (centres unmarked), the Inhibition % was found to be 16.8%.
For `C=CC(=O)NCC1CC(C)OC(C)C1` (centres unmarked), the Inhibition % was determined as 11.1%.
In the case of `CC(c1ccccc1)N(C)C(=O)Cn1cnc(C#N)n1` (centres unmarked), the Inhibition % is recorded as 7.46%.
Then `COCC1(C(=O)Nc2cccc(S(=O)(=O)F)c2)CCCC1`, with 94.3%; and `C=CC(=O)Nc1c(C)nn(C)c1N1CCC1`, with 87.1%.
Then `N#Cc1ncccc1N1CCC=C(F)C1`, with 20.1%; and `COc1ccc(NS(=O)(=O)C=Cc2ccccc2)cn1`, with 59.9%; and `Cc1nc(NS(=O)(=O)c2ccc(S(=O)(=O)F)cc2)no1`, with 22.7%.
On to `CSC1(CNc2cccc(C#N)n2)CCC1`, for which the Inhibition % was determined as 11.9%.
Regarding `CNC(=O)Nc1ccc(S(=O)(=O)F)cc1`, the Inhibition % is 22.2%.
As for `CN(c1cnn(C)c1)S(=O)(=O)c1ccccc1S(=O)(=O)F`, the Inhibition % was found to be 98.1%.
Regarding `C=CC(=O)Nc1cc2ccccc2nn1`, the Inhibition % stood at 95%.
Turning to `Cc1ccccc1CCNC(=O)Cn1cnc(C#N)n1`, the Inhibition % was determined as 4.99%.
As for `O=C(Nc1ccccc1)NC1CN(c2ccccc2)C1=O` (centres unmarked), the Inhibition % came out at 5.74%.
`CS(=O)(=O)Nc1ccc(C(=O)CCl)cc1`: the Inhibition % is reported as 75.1%.
For `CC(C)N(C)C(=O)CCc1ccc(S(=O)(=O)F)cc1`, the Inhibition % came to 4.68%.
For the compound `C=CC(=O)N1CC(C)(C)O[C@@]2(C[C@@H]3CC[C@H]2C3)C1`, the Inhibition % is on record as 10.3%.
As for `CC1(C)OB(c2cccc(-n3ccnn3)c2)OC1(C)C`, the Inhibition % stood at 6.79%.
Turning to `C=CC(=O)NCC1CCCOC1c1ccc(C)cc1` (centres unmarked), the Inhibition % came to 9.55%.
`Cc1nnc(S)c(C#N)c1C`: the Inhibition % was 53.3%.
As for `Cc1cc(SC#N)cc(C)c1NC(=O)CCl`, the Inhibition % turned out to be 4.28%.
Next, `C=CC(=O)Nc1cnc2c(C)cccn12`: 8.53%; `C=CC(=O)N1CCC(n2cccc2)CC1`: 6.94%; `C=CC(=O)NC1COc2cc(Cl)ccc2C1` (centres unmarked): 6.51%.
Regarding `O=C(CCl)NCc1ccc(C(=O)N2CCOCC2)cc1`, the Inhibition % is on record as 19.5%.
Regarding `COc1ccc(C2=CCN(C(=O)CCl)CC2)cc1`, the Inhibition % is 78.7%.
Take `OB(O)c1ccccc1OCC1CCOC1` (centres unmarked): the Inhibition % turned out to be 5.05%.
Next, `Cc1cc(OC(F)F)ccc1B1OC(C)(C)C(C)(C)O1`: 3.76%.
Next, `O=C(CCl)Nc1cccnc1N1CCCC1`: 18.8%; `C=CC(=O)N(C)CC(=O)Nc1cc(C)on1`: 7.52%; `CC1CC(Sc2ccccn2)C(=O)O1` (centres unmarked): 5.37%.
Take `Cc1cc(B2OC(C)(C)C(C)(C)O2)sn1`: the Inhibition % stood at 0.986%.
Then `OB(O)c1ccc(OCC(F)(F)F)cc1F`, with 13%; and `Cl.Cl.NC1CCN(C2CCOC2=O)CC1` (centres unmarked), with 5.74%.
With `CCC1(c2ccccc2)NC(=O)N(NC(=O)CCl)C1=O` (centres unmarked), the Inhibition % was 6.48%.
Next, `O=S(=O)(C=Cc1ccccc1)NCc1cccnc1`: 15.5%; `NS(=O)(=O)c1ccc(NC(=O)CCl)cc1`: 69.2%; `N#Cc1ncn(Cc2ccc(F)cc2Cl)n1`: 0.898%.
As for `CN1C(=O)CCc2cc(C(=O)CCl)ccc21`, the Inhibition % came out at 19.5%.
As to `N#Cc1nccnc1N1CCc2c(F)ccc(F)c2C1`, the Inhibition % was 41%.
As for `O=C(CCl)C1CCC(F)(F)CC1`, the Inhibition % is reported as 96.8%.
With `N#Cc1c(N)nc2n1CCS2`, the Inhibition % came out at 4.18%.
`Cn1c(SC2CCOC2=O)nnc1-c1ccccc1` (centres unmarked): the Inhibition % is 12.6%.
`CC(=O)NCCc1cc(C(=O)CCl)ccc1F`: the Inhibition % is on record as 83.3%.
For the compound `COC(=O)c1cc(B2OC(C)(C)C(C)(C)O2)c(C)cn1`, the Inhibition % came to 4.59%.
For `O=C(CCl)c1ccc2[nH]c(=O)[nH]c2c1`, the Inhibition % turned out to be 63.2%.
Regarding `O=c1[nH]c(-c2ccccc2)no1`, the Inhibition % is reported as 34.7%.
In the case of `CC1CN(CC2OCCO2)CCC1c1ccccc1` (centres unmarked), the Inhibition % was found to be 8.86%.
As to `C=CC(=O)N1CCCC(c2ccc(F)c(F)c2)C1` (centres unmarked), the Inhibition % is reported as 9.29%.
With `C=CC(=O)NC1CCN(c2cnn(C)c2)C1` (centres unmarked), the Inhibition % stood at 33.9%.
With `C=CC(=O)NCC1CCSC1` (centres unmarked), the Inhibition % is reported as 5.45%.
`C=CC(=O)NCCc1nc2c(C)cccc2o1`: the Inhibition % is reported as 9.51%.
On to `C=CC(=O)NCCc1ccc(F)cn1`, for which the Inhibition % came out at -26.8%.
With `C=CC(=O)NCC1OCCc2ccccc21` (centres unmarked), the Inhibition % came to 7.98%.
Then `O=C(CCl)N(C1CCCCC1)C1CCS(=O)(=O)C1` (centres unmarked), with 1.27%.
Turning to `CC1CC(N2CCC(O)CC2)C(=O)O1` (centres unmarked), the Inhibition % worked out at 5.67%.
As for `C=CC(=O)N[C@@H]1C=C[C@H](CO)C1`, the Inhibition % is 8.28%.
Then `C=CC(=O)N1CC23CCCCC2(COC3)C1` (centres unmarked), with 8.4%; and `C=CC(=O)N1CCN2CCOCC2C1` (centres unmarked), with 8.35%.
For `O=C(CCl)Nc1ccc2c(c1)OC(F)(F)O2`, the Inhibition % is reported as 37.9%.
On to `Cc1ccc(CN(C)C(=O)CCl)cc1`, for which the Inhibition % is 68.9%.
With `O=C(c1ccc(S)nc1)N1CCCC1`, the Inhibition % is recorded as 40.7%.
With `O=C(CCl)Nc1nc(-c2ccco2)cs1`, the Inhibition % is listed as 21.8%.
Regarding `NC(=O)c1ccc(OCCCl)cc1`, the Inhibition % was found to be -3.9%.
Then `O=C(CCl)Nc1ccc(Cl)cc1C(=O)O`, with 52.4%.
For the compound `CN(CC(=O)Nc1ccccc1Cl)C(=O)CCl`, the Inhibition % turned out to be 42.3%.
Then `CCn1c(C)cc(C(=O)CCl)c1C`, with 56%; and `CC1(C)OB(c2cccc(OCCCN3CCCC3)c2)OC1(C)C`, with 1.19%.
With `CCCC(C#N)NS(=O)(=O)c1ccc(S(=O)(=O)F)cc1` (centres unmarked), the Inhibition % was found to be 33.3%.
For `CN1CN=C(S)NC1`, the Inhibition % was determined as 3.57%.
Take `O=C(CCl)Nc1cc(C2CC2)nn1-c1ccccc1`: the Inhibition % was 18.1%.
`COc1ccc(NCCS(=O)(=O)F)cc1.Cl`: the Inhibition % is 44.4%.
As to `N#Cc1ccc(NC(=O)CCCl)cc1`, the Inhibition % amounted to 9.81%.
Turning to `O=C1CC2(CCNCC2)N1`, the Inhibition % is 3.72%.
Then `O=C(CCl)Nc1ccc(Oc2ccccc2)cc1`, with 84.2%; and `O=C1CCCc2cc(C(=O)CCl)ccc2N1`, with 86.5%; and `CNC(=O)C(NC(=O)CCl)c1ccccc1` (centres unmarked), with 8.83%.
On to `Cc1c(C#N)c(S)nc2c1CCC2`, for which the Inhibition % came to 15.1%.
With `O=C1OCCC1Sc1ncnc2sccc12` (centres unmarked), the Inhibition % is 6.21%.
Consider `O=C(O)c1ccoc1CS`, for which the Inhibition % came to 64.1%.
`O=S(=O)(F)c1ccc(-c2cn(Cc3cc(C4CC4)no3)nn2)cc1`: the Inhibition % is listed as 3.46%.
Take `Cc1ccc(NC(=O)C(C#N)=Cc2cn(C)cn2)c(C)c1`: the Inhibition % amounted to 10.3%.
Then `COc1cc(NC(=O)CCl)c(Cl)cc1C(=O)O`, with 13.3%.
As to `C=CC(=O)N1CCC(c2ncno2)CC1`, the Inhibition % was found to be 9.72%.
As for `CC1CN(C(=O)C=Cc2ccnn2C)CC(C)N1.Cl` (centres unmarked), the Inhibition % is on record as 14.8%.
`Cc1cc(C(=O)CCl)c(C)n1CC1CCCO1` (centres unmarked): the Inhibition % is 3.43%.
Then `COCc1n[nH]c(=O)o1`, with 2.07%; and `CCn1cc(CCCl)cn1`, with 5.4%; and `CC1CC(N2CCc3sccc3C2)C(=O)O1` (centres unmarked), with 13.9%.
`O=C1CC(c2ccccc2)N1` (centres unmarked): the Inhibition % was 7.05%.
Turning to `C=CC(=O)N(Cc1ccccc1)c1cnn(C)c1`, the Inhibition % is listed as 29.9%.
Regarding `COCCn1c(C)cc(C(=O)CCl)c1C`, the Inhibition % was determined as 49.1%.
For `C=CC(=O)NC1CCCN(c2cccnc2)C1=O` (centres unmarked), the Inhibition % amounted to 15.4%.
As for `O=C(OCc1ccccc1)N1CCCCC1CS(=O)(=O)F` (centres unmarked), the Inhibition % stood at 16%.
In the case of `C=CC(=O)Nc1cc(F)ccc1C`, the Inhibition % was found to be 3.57%.
Turning to `COC(=O)c1ccccc1CS(=O)(=O)F`, the Inhibition % was determined as 7.86%.
For the compound `C=CC(=O)N1CCCN(C(=O)c2cccc(F)c2)CC1`, the Inhibition % is 2.43%.
